IL1B secr inh: inflammasome signaling inhibition, IL-1 beta readout | THP-1 LPS/ATP IL-1B secretion, AlphaLISA, 16 h; hits give low values | activity change, % at 57.5 µM | 360,000 tested, 4.7% active; in the data active = activity change below about -50%; inconclusive = mostly about -30% to -49%
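Secreted IL-1B measured by AlphaLISA bead assay after 16 h compound exposure of THP-1 cells; compounds (final up to 57.5 uM) added 1 h before LPS (250 ng/mL) and ATP (1.25 mM) stimulation; lower signal means less secretion.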
DT40 TDP1 no CPT: qHTS for Inhibitors of human tyrosyl-DNA phosphodiesterase 1 (TDP1): qHTS in cells in absence of CPT. DT40 Tdp1-/- hTDP1 cells, no CPT, ATP luminescence, 48 h. Potency, µM (series often up to 46.2 µM), for the others: at the top dose activity change, negative = growth inhibition, most hits filed as inhibitors. AID 686978, 2013. 420,000 tested, 15% active; also: potency is read from the fitted curve at half-maximal effect; nearly all actives have a fitted effect of over 55% in size
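Cells were dispensed at 400 per well, compounds added by pin tool, plates incubated ≥48 hr at 37 °C, then CellTiter-Glo added for 30 min at room temperature before luminescence reading. Line: DT40 Tdp1-/- complemented with hTDP1; camptothecin omitted.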
ELG1 DNA repair: inhibitors of ELG1-dependent DNA repair in HEK293T cells | HEK293T ELG1-luciferase reporter, luminescence, 16 h; DNA damage induced by 5-fluorouridine | Potency, µM (series often up to 46.1 µM), without a hit: at the highest dose activity change, negative = inhibition, hits mostly inhibitors | 330,000 tested, 2.3% active; also: potency is read from the fitted curve at half-maximal effect; nearly all actives have a fitted effect of over 55% in size
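DMSO vehicle served as the neutral condition. Each well held 2,000 cells given 5-fluorouridine plus compound; after 16 hr at 37 °C/5% CO2, ONE-Glo was added and luciferase measured 30 min later.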
TDP1 cell CPT: growth inhibition of DT40 Tdp1-/-;hTDP1 cells with camptothecin (screen for TDP1 inhibitors); chicken DT40 Tdp1-/-;hTDP1 cells + 20 nM CPT, ATP luminescence, 48 h; 420,000 tested, 12% active; Potency, µM (highest dose often 46.2 µM), for inactives: at the top dose activity change, negative = growth inhibition, hits mostly inhibitors; also: potency is read from the fitted curve at half-maximal effect; nearly all actives have a fitted effect of over 55% in size
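Chicken DT40 Tdp1-/- cells stably complemented with human TDP1 were seeded at 400 cells/well in medium containing 20 nM camptothecin, exposed to pin-transferred compounds, and grown at 37 °C for at least 48 hr. Viability was read as ATP luminescence.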
HT1080-NT tox: kills 2HG-producing HT-1080-NT fibrosarcoma cells; HT-1080-NT fibrosarcoma viability, CellTiter-Glo ATP luminescence, 48 h; 360,000 tested, 1.6% active; Potency, µM (highest dose often 46.1 µM), for the others: top-dose activity, negative = less viability, most hits filed as cytotoxic;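 also: NT is the 2HG producing partner of a matched IDH1 knockdown line; potency is read from the fitted curve at half-maximal effect; 0% = DMSO-treated cells and -100% = media-only wells without cells; nearly all actives have a fitted effect of over 55% in size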
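HT-1080-NT; 750 cells/well; 5% FBS RPMI; 48 h compound, 37 degrees C; CellTiter-Glo luminescence; curve fitting and curve-class assignment.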
HT1080 IDH1KD tx: kills HT-1080 cells with IDH1 knockdown | HT-1080 IDH1 knockdown viability, ATP luminescence, 48 h | Potency, µM (doses to about 46.1 µM), inactives show at the highest dose activity, negative = toxicity, actives largely listed as cytotoxic | 360,000 tested, 2% active | AID 686971;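 also: potency is read from the fitted curve at half-maximal effect; 0% = DMSO wells and -100% = cell-free medium wells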
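HT-1080-IDH1KD cells (IDH1 knocked down), 750/well in RPMI with 5% FBS, treated with compound 48 h at 37 degrees C. Viability by CellTiter-Glo luminescence, normalised to DMSO and no-cell wells; concentration-response curves classed.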
* marks the source's active call; other numbers are inactive results; ? = inconclusive; · = not tested or not shown. This is a sample that favours compounds with a hit; in the whole collection about 19% have one here. Unless noted, calls follow the shape of the dose curve; as a rule, active = well fitted curve in the direction sought with a large enough effect; inconclusive = small, poorly fitted or top-dose-only effect, or another doubt; inactive = no such curve, though single readings can be large; an effect the other way counts as inactive or inconclusive. Unless noted, % is scaled to controls: 0 for no effect and ±100 for the full control effect.

SMILES	IL1B secr inh	DT40 TDP1 no CPT	ELG1 DNA repair	TDP1 cell CPT	HT1080-NT tox	HT1080 IDH1KD tx
Cc1sc(-n2c(C)cc(/C=C3\SC(=S)NC3=O)c2C)c(C#N)c1C	24	-28%	28%	?	13µM*	11µM*
COc1ccc(S(=O)(=O)NCCc2csc3nc(-c4ccc(OC)c(OC)c4)nn23)cc1C	·	16µM*	·	?	·	·
Brc1ccc2c(c1)C(C1=NCCN1)c1ccccc1CS2 (stereo not drawn)	?	5.8µM*	?	7.3µM*	0.82µM*	1µM*
COc1ccc(/C=C2\CC/C(=C\c3ccc(OC)c(OC)c3)C2=O)cc1OC	-6	21µM*	?	16µM*	?	?
CC[C@H](C)[C@H]1CNC(=S)N1CC1CCN(CC)CC1	14	1%	·	-5%	?	3%
CN(C)c1ccc(-c2csc(C(C)(O)c3ccc(F)c(F)c3)n2)cc1 (stereo not drawn)	-13	?	·	?	?	?
COc1ccc(CCNC(=O)CSc2nnnn2C)cc1OC	-9	-24%	-12%	-20%	1%	0%
CCCC(=O)NC(c1ccccc1)c1c(O)ccc2ccccc12 (stereo not drawn)	-26	8.2µM*	-4%	?	-5%	-15%
CCSc1ncc(Cl)c(C(=O)N(Cc2ccccc2)c2ccc(OC)cc2)n1	·	5.8µM*	·	?	·	·
COc1ccc(C(=O)c2ccc(N(C)C)cc2)c2ccccc12	55	1.5µM*	?	1µM*	1.6µM*	2.8µM*
COc1cc(SC)ccc1C(=O)N1CCc2ccccc21	-15	?	-15%	21µM*	-3%	-24%
O=C(NC(=C(Cl)Cl)S(=O)(=O)c1ccc(Cl)cc1)c1ccccc1	-93*	9.2µM*	?	6.5µM*	?	?
O=C(COC(=O)/C=C/c1ccccc1)NCc1cccs1	-4	-23%	?	-9%	1%	0%
CC(=O)c1ccc(OCC(=O)Nc2ccc(N3CCCCC3)cc2)cc1	-12	?	1%	-24%	-1%	-3%
CC(=O)N1CCc2cc(S(=O)(=O)NC(CC(C)C)C(=O)NCCc3cccc(C)c3)ccc21 (stereo not drawn)	·	-7%	·	2%	·	·
CC1CN(C(=O)N2CCC(C(=O)NCCCc3ccccc3)CC2)c2ccccc2O1 (stereo not drawn)	·	?	·	21µM*	·	·
CCOC(=O)c1nc2cc3n(c(C)c-2c1C)C(C)C(C)=C3C (stereo not drawn)	-62*	13µM*	5%	?	-8%	-12%
CC1(C)CC(NC(=O)c2cccc(S(=O)(=O)N(Cc3ccccc3)c3ccccc3)c2)CC(C)(C)N1	-81*	?	15%	?	-3%	-2%
COc1cc(OC)cc(C(=O)NNC(=O)CN2C(=O)NC(C)(c3ccc(C)cc3)C2=O)c1 (stereo not drawn)	-8	-24%	22%	12%	17%	7%
Cc1ccccc1S(=O)(=O)N(C)C[C@@H]1OCc2cnnn2CCCC(=O)N([C@@H](C)CO)C[C@H]1C	4	-7%	·	-8%	6%	0%
O=C(NC1CCCCC1c1ccccc1)c1ccccc1 (stereo not drawn)	-6	-29%	·	-19%	-1%	15%
CN1CCN(C(=S)NC(=O)c2ccc(C(C)(C)C)cc2)CC1	2	?	8%	?	-12%	-12%
CC1=C(C(=O)Nc2cc(Cl)ccc2C)C(c2ccccc2F)n2ncnc2N1 (stereo not drawn)	·	-13%	·	-18%	·	·
O=C(C1CCCO1)N1CCN(c2c3c(nc4cc(-c5ccc(F)cc5)nn24)CCC3)CC1 (stereo not drawn)	-4	16µM*	?	?	0%	6%
CC1=C(C(=O)N(C)C)CC(CC(=O)NCCc2ccccn2)C(=O)N1Cc1ccc(F)cc1 (stereo not drawn)	41	?	·	0%	20%	-2%
SMILES	IL1B secr inh	DT40 TDP1 no CPT	ELG1 DNA repair	TDP1 cell CPT	HT1080-NT tox	HT1080 IDH1KD tx
Cc1nc(NC(=O)C2CCCC2)sc1Cc1ccc2c(c1)OCO2	-18	?	?	?	-7%	-42%
CCOC1=C2CN(S(=O)(=O)c3ccc(C)cc3)C(c3ccc(CC)cc3)CC2N(S(=O)(=O)c2ccc(C)cc2)C(c2ccc(CC)cc2)C1 (stereo not drawn)	9	2.1µM*	·	3.7µM*	17%	9%
COc1ccc(Cn2cc(C(=O)c3ccc(C)c(C)c3)c(=O)c3ccccc32)cc1	·	16µM*	·	?	·	·
CCOC(=O)C(=O)c1c(C)cc2ccccn12	-12	8%	42%	-14%	19%	19%
Cc1ccc(C)c(OCC(=O)Nc2cc(NC(=O)COc3cc(C)ccc3C)cc(C(=O)O)c2)c1	5	?	?	1%	-8%	-15%
CCN(CC(=O)NCc1ccc(F)cc1)C(=O)c1oc2ccccc2c1C	35	?	0%	8%	-4%	-3%
CCCC(=O)Nc1nc(C)c(-c2csc(Nc3ccc(Cl)cc3)n2)s1	-21	?	?	12µM*	-21%	-21%
COC(=O)c1cc2oc(C)cc2n1CC(=O)Nc1ccc(C)cc1C	·	-27%	·	-21%	·	·
COc1ccccc1NC(=O)Cc1csc(NC(=S)Nc2ccccc2)n1	-9	6.5µM*	9%	4.6µM*	3.5µM*	3.2µM*
COc1ccc(CNc2nc(-c3ccccc3)nc3ccccc23)cc1OC	-62*	?	?	-3%	?	-28%
CCCC[C@H]1COCCS(=O)(=O)N1Cc1ccccc1F	-1	?	?	?	0%	-9%
COCCn1c(=O)c(-c2ccc(F)c(F)c2)nc2cncnc21	·	-4%	·	-4%	·	·
CN(C(=O)CSc1nc2ccccc2[nH]1)c1ccc(F)cc1	·	-16%	·	-14%	·	·
O=C(NCCO)c1ccc(CSc2nc3ccccc3[nH]2)cc1	22	?	?	-25%	3%	-2%
CN1CCN(c2nc(-c3ccc(Cl)cc3)nc3ccccc23)CC1	-89*	16µM*	-12%	?	-9%	4%
O=c1oc2ccccc2c(Nc2ccc3ccccc3c2)c1[N+](=O)[O-]	7	?	-4%	15µM*	?	?
COc1ccc(Nc2cc(C)c3cc(NC(=O)COc4cccc(C)c4)ccc3n2)cc1	·	15µM*	·	16µM*	·	·
